From PubChem BioAssay (EPA / NIEHS)
Inconclusive results are not listed. Some structures have more than one record in an assay (separate samples or runs), and their calls can disagree. The source made the active and inactive calls. How the source made its calls: active means hit-call score of the fitted dose curve at least 0.9, where 1 is the maximum; inconclusive means response in the unintended direction; inactive means score below 0.9.

Experiment: TOX21_p53_BLA_p3_viability: Viability Assessment in the Tox21 HCT-116 p53 Agonism Beta-lactamase Assay, Phase 3 (AID 2283593);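 further: cells exposed to compound for 16 h before reading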
Source text: TOX21_p53_BLA_p3 is a cell-based, single-readout assay that uses HCT116, a human intestinal cell line, […] in a 1536-well plate.TOX21_p53_BLA_p3_viability is an assay readout measuring cellular ATP content and detected with CellTiter-Glo Luciferase-coupled ATP quantitation.TOX21_p53_BLA_p3_viability used a type of viability reporter where loss-of-signal activity can be used to understand changes in the cell viability. Furthermore, this assay endpoint can be referred to as a secondary readout, because this assay has produced multiple assay endpoints where this one serves a viability function. To generalize the intended target to other relatable targets, this assay endpoint is annotated to the cell cycle intended target family, where the subfamily is cytotoxicity.
Thawing Method: Place 14 mL of pre-warmed thaw medium into a 15 mL of conical tub. Remove the vial of cells to be thawed from liquid nitrogen and thaw rapidly by placing at 37C in a water bath with gentle agitation for 1-2 minutes. Decontaminate the vial by wiping with 70% ethanol before opening in a biological safety cabinet. Transfer the vial contents drop-wise into 14 mL of thaw medium in a sterile 15-mL conical tub. Centrifuge cells at 900 rpm for 4 minutes and resuspend in thaw medium. Transfer contents to the T75 tissue culture flask containing Thaw Medium and place flask in a humidified 37C/5% CO2 incubator. Switch to growth medium at first passage.Propagation Method: Aspirate medium, rinse once in DPBS, add 0.25% Trypsin/EDTA and swirl to coat the cell evenly. Add an equal volume of Growth Medium to inactivate Trypsin after 2-3 minutes incubation at 37C. Centrifuge cells at 900 rpm for 4 minutes and resuspend in growth medium. Cell should be passage or fed at least twice a week.Assay Protocol: Harvest cells from culture in growth medium and resuspend in assay medium. 2.2 Dispense 4000 cells/5 uL/well into 1536-well black/clear bottom plates using a Multidrop dispenser. After the cells were incubated at 37C for 5 hours, 23 nL of compounds dissolved in DMSO were transferred to the assay plate by a PinTool resulting in a 217-fold dilution. Incubate the plates for 16 hours at 37C, 5% CO2. Add 1 uL of 6X LiveBLAzer FRET B/G (CCF4-AM) Substrate Mixture to each well using a BioRAPTR dispenser and incubate the plates at room temperature for 2 hours. Measure fluorescence intensity at 460 and 530 nm emission and 405 nm excitation by an Envision detector. Data is expressed as the ratio of 460nm/530nm emissions. Add 4 uL of Cell-titer Glo to each well using BioRAPTR and incubate the plates at room temperature for […]. For cell viability readout that measures cytotoxicity, 4 ul/well of CellTiter-Glo reagent was added into the assay plates using a Flying Reagent Dispenser. After 30 min incubation at room temperature, the luminescence intensity in the plates was measured using a ViewLux plate reader.
In the case of `CC(O)CNCC(C)O` (stereo not given), the outcome is reported as “inactive”. In the case of `CCCCCCC(C)O` (stereo not given), the outcome is reported as “inactive”. For `C=C(C)C(=O)OCCN(C)C`, the outcome was “inactive”. With `NC(=O)NC(N)=O` the outcome was “inactive”. In the case of `CC(=O)OC(C)(C)C`, the outcome is reported as “inactive”. With `NC(N)=S` the outcome was “inactive”. For `Nc1ccc(O)c(N)c1`, the outcome was “inactive” and the AC50 was 64 µM (active). For `C=CC(O)CCCCC` (stereo not given), the outcome was “inactive”. For `C=CCOC(=O)/C=C\C(=O)OCC=C`, the outcome was “inactive”. With `CC(=O)OC/C=C(C)/C=C/C=C(C)/C=C/C1=C(C)CCCC1(C)C` the outcome was “inactive”. In the case of `CC(=O)C1C(=O)C=C(C)OC1=O` (stereo not given), the outcome is reported as “inactive”. With `COc1ccccc1NC(=O)CC(C)=O` the outcome was “inactive”. In the case of `CCCCOCCOCCO`, the outcome is reported as “inactive”. For `CCCCCCOc1ccc(O)cc1`, the outcome was “inactive”. In the case of `COC(=O)C(C)Oc1ccc(Oc2ncc(C(F)(F)F)cc2Cl)cc1` (stereo not given), the outcome is reported as “inactive”. For `CC/C(=C(\c1ccccc1)c1ccc(OCCN(C)C)cc1)c1ccccc1`, the AC50 was 74.8 µM (active) [middle of 5 runs]. In the case of `C=C(C)CCCC(C)CCO` (stereo not given), the outcome is reported as “inactive”. In the case of `CCCC(O)C(CC)CO` (stereo not given), the outcome is reported as “inactive”. In the case of `COc1ccc(OC)cc1`, the outcome is reported as “inactive”. With `CCCCCCCCCCCCOCCOS(=O)(=O)O` the outcome was “inactive”. With `CCO[Si](CC)(OCC)OCC` the outcome was “inactive”. With `CCCO[Si](OCCC)(OCCC)OCCC` the outcome was “inactive”. In the case of `CC(C)Cc1ccc(C(C)C(=O)O)cc1` (stereo not given), the outcome is reported as “inactive”. In the case of `CN(C)CCCNCCCN(C)C`, the outcome is reported as “inactive”. For `C=C(C)C(=O)OCCC[Si](OC)(OC)OC`, the outcome was “inactive”. For `COC(=O)c1ccc(C(=O)OC)cc1`, the outcome was “inactive”. With `CCCCCC(=O)O[C@]1(C(C)=O)CC[C@H]2[C@@H]3CCC4=CC(=O)CC[C@]4(C)[C@H]3CC[C@@]21C` the outcome was “inactive”. In the case of `CCCCCCCC(=O)N(C)C`, the outcome is reported as “inactive”. In the case of `CC1=CCC(C(C)C)=CC1`, the outcome is reported as “inactive”. For `CCC(=O)OC(C)(C)C1CC=C(C)CC1` (stereo not given), the outcome was “inactive”. For `Nc1ccn([C@H]2CC[C@@H](CO)O2)c(=O)n1`, the outcome was “inactive”. For `C=C1CC/C=C(\C)CC[C@@H]2[C@@H]1CC2(C)C`, the outcome was “inactive”. For `O=C(C=Cc1ccccc1)OCCCc1ccccc1`, the outcome was “inactive”. With `CCCCCCCCCCCCS` the outcome was “inactive”. With `CN(C)CCC=C1c2ccccc2CCc2ccccc21` the outcome was “inactive”. In the case of `CCCCCCCCCC(=O)OCC`, the outcome is reported as “inactive”. In the case of `CCCCCc1cccc(=O)o1`, the outcome is reported as “inactive”. For `CCCCN(CCCC)CCCCCCN(CCCC)CCCC`, the outcome was “inactive”. For `O=[N+]([O-])c1cc(N(CCO)CCO)ccc1NCCO`, the outcome was “inactive”.
